Compound activity from PubChem.
Dicer processing: blocks human Dicer maturation of pre-miR-21 | Q9UPY3 | hit rate 6% among 47,000 | z-score at 25 µM | cat-ELCCA pre-miR-21 Dicer processing, chemiluminescence; hits give high values; in the data active means z-score above about 3, passing the limit was not always enough;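 further: plate controls were vehicle for no effect and no enzyme for full effect; higher signal means more uncleaved substrate so more Dicer inhibition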
* marks the source's active call; other numbers are inactive results. This is one part of a sample in which hits are shown more often than they occur.

SMILES	Dicer processing
Cc1ccc2c(c1)-c1cc(C)nn1C(c1cccc(O)c1O)N2 (stereo not drawn)	32.5*
COc1ccc(/C=C2/N=C(c3ccccc3)N(Cc3ccc(F)cc3)C2=O)cc1	3.87*
CCOC(=O)C1=C(C)NC2=C(C(=O)c3ccccc32)C1c1ccccc1 (stereo not drawn)	-0.36
C/C(=N\Nc1nc(C(C)(C)C)cs1)c1cc2cc(Cl)ccc2o1	-1.08
Cc1cccc(NC(=S)NNC(=O)NNC(=S)Nc2cccc(C)c2)c1	1.57
CCOC(=O)c1c(NC(=S)N2CCN(C)CC2)sc(C)c1C	-1.87
COCCNC(=O)CN1C(=O)c2ccccc2S1(=O)=O	2.98
O=C(O)CSCC(=O)NCc1csc2ccccc12	4.35*
COC(=O)c1ccc(COc2ccc3c(=O)c(-c4ccc(Cl)cc4)coc3c2)cc1	0.89
COc1cc(OC)cc(-c2nc(-c3cccc(C)c3)no2)c1	-0.47
COc1ccc(NC(=O)CC(C)(C)Sc2ccc(Cl)cc2)cc1	0.97
Clc1ccccc1OCc1nc(-c2cccnc2)no1	0.48
Cc1nonc1NC(=O)Nc1ccncc1	44.4
COc1ccc(N2C(=O)C3C(c4ccccc4Cl)OC4(C(=O)c5ccccc5C4=O)C3C2=O)cc1 (stereo not drawn)	-0.76
Cc1ccc(S(=O)(=O)N2CN3CN(C2)CN(S(=O)(=O)c2ccc(C)cc2)C3)cc1	-1.37
Cn1c2c(c(=O)[nH]c1=O)C(c1ccc(Cl)cc1)C1=C(N2)c2ccccc2C1=O (stereo not drawn)	2.73
Cc1c(C)n(C(=O)CSc2ncccn2)c2ccccc12	1.8
Cc1cc(Sc2nnc(N)s2)c2ccccc2n1	-0.49
Nc1c2cnc(N3CCCC3)nc2nc(=O)n1-c1ccc(Cl)cc1	1.14
COc1ccccc1-c1n[nH]c(=S)o1	3.74*
Clc1ccc(Oc2nc(-c3ccccc3)ns2)cc1	0.56
CN(c1ccc([N+](=O)[O-])cc1Cl)C1CCCCC1	-1.15
CC1(C(=O)O)NCCc2c1[nH]c1ccccc21 (stereo not drawn)	1.51
CCOC(=O)/C(C#N)=N/Nc1cc(-c2ccccc2)[nH]n1	-2.41
CCOC(=O)c1nnn(Cc2ccccc2)c1N	1.74
SMILES	Dicer processing
Oc1ccccc1/C=N/NC(=S)NC1CC2CC1C1C=CCC21 (stereo not drawn)	3.83*
CC(C)C[C@H](NC(=O)[C@@H](O)[C@H](N)Cc1ccccc1)C(=O)O	-4.44
CC(C)S(=O)(=O)/C(C#N)=C/Nc1cccnc1	-2.07
CCOC(=O)/C(C#N)=C/c1cc(OC)cc(OC)c1	1.6
Fc1ccc(N/N=C/Cc2nnnn2-c2ccccc2)c(F)c1	3.89*
CCCN1C(=O)C2(/C(=C(/O)c3ccc(Cl)cc3)C(=O)C(=O)N2CCCN(C)C)c2ccccc21 (stereo not drawn)	-2.88
COc1ccc(C2NC(C(=O)O)CS2)c(OC)c1 (stereo not drawn)	-1.73
CCOc1ccc2nc(Nc3nc(C)cc(C(F)(F)F)n3)nc(C)c2c1	34.7
O=C(CSc1nc(-c2cccs2)cc(C(F)(F)F)n1)NCc1ccncc1	-0.94
O=C(c1cc2n(n1)C(C(F)(F)F)CC(c1ccc(Cl)cc1)N2)N1CCCC1 (stereo not drawn)	1.72
Cc1ccc(-c2noc(-c3ccc(Oc4cc(Cl)cc(Cl)c4)o3)n2)cc1	-1.67
Cc1ccc(CN2C(=O)CSC2c2ccc(C(C)C)cc2)cc1 (stereo not drawn)	1.18
CC1=C(C(=O)OC(C)C)C(c2cccc(F)c2)n2c(nc3ccccc32)N1 (stereo not drawn)	-1
Cc1ccccc1NC(=O)/C=C/C(=O)O	-0.63
CCOC(=O)[C@H](CCCN=C(N)N)NC(=O)c1ccccc1	4.75*
Cc1cc(=O)[nH]c(SCCOc2ccc(C)c(C)c2)n1	-1.29
CC1(C)C2=CC3(C)N(CC(=O)N2c2ccccc21)c1ccccc1C3(C)C (stereo not drawn)	2.48
O=C(CCc1nc(-c2ccc(Cl)cc2)no1)NNS(=O)(=O)c1cc(Cl)c(Cl)cc1Cl	0.83
Cc1nc(N2CCN(c3cccc(Cl)c3)CC2)c2c(C)c(C)sc2n1	1.08
Cc1ccc2c(c1)-c1cc(C)nn1C(c1sccc1C)N2 (stereo not drawn)	0.99
O=C(CSc1n[nH]c(=O)n1-c1ccc(OCc2ccccc2)cc1)c1ccc(C(F)(F)F)cc1	-0.82
CCCNC(=C(C(=O)Nc1cccc(Cl)c1)C(=O)Nc1cccc(Cl)c1)c1ccc(OC)cc1	0.31
O=C(O)C(c1ccccc1)n1cccc1 (stereo not drawn)	-0.81
CCNC(=S)Nc1sc(C)c(C)c1C(=O)OCC	5.32*
Cc1cccn2cc(-c3ccccc3Cl)nc12	0.28
SMILES	Dicer processing
Cc1ccc(S(=O)(=O)NNC2CS(=O)(=O)c3ccccc32)cc1 (stereo not drawn)	-0.12
COc1ccccc1C1CCN(c2ccc(C3OCCCO3)cc2[N+](=O)[O-])CC1	0.03
COc1cc(C2Nc3c(C)cccc3-c3cc(C)nn32)ccc1O (stereo not drawn)	0.04
COc1ccc(S(=O)(=O)Nc2cc(OC)c(Cl)cc2OC)cc1	1.34
O=C(Cc1c(O)c2ccccc2oc1=O)c1cc2ccccc2o1	0.72
CC1(C)SC(C(=O)O)N[C@H]1C(=O)O (stereo partly drawn)	3.1*
Cc1nc(C(F)(F)F)ccc1C(=O)NCCNC(=O)OC(C)(C)C	4.36*
N#Cc1c(NC(=O)C(=O)c2c[nH]c3ccccc23)sc2c1CCCC2	4.57*
Cc1c(N)ccc2[nH]c(-c3ccc(N)cc3)nc12	6.3*
CC(=O)CSc1ccc(C(F)(F)F)cc1[N+](=O)[O-]	-2.76
CCSCCOC(=O)C1=C(C)NC2=C(C(=O)CC(c3cccs3)C2)C1c1ccccc1Cl (stereo not drawn)	2.55
Cc1cc(C)nc(-n2ncc3c2CCCC3=O)n1	-1.33
C=CCOC(=O)C(CC(=O)O)NC(=O)OCC1c2ccccc2-c2ccccc21 (stereo not drawn)	-0.22
O=C1C(=O)N(CCCN2CCOCC2)C(c2ccc(Cl)cc2)/C1=C(\O)c1ccc(F)cc1 (stereo not drawn)	-0.47
CN1CCCN(C(=S)NCCCN2CCOCC2)CC1	-0.38
CCCc1cc(=O)oc2cc(OCC(=O)NNS(=O)(=O)c3cccc(Cl)c3)ccc12	0
Cn1c(=O)c2c3nc4ccc(Cl)cc4cc3c(=O)n(C)c2n(C)c1=O	-0.71
CCOc1ccc(-c2n[nH]c(C)c2Oc2ccc(F)cc2)c(O)c1	2.3
O=C(Cc1ccccc1)c1ccc(-c2ccccc2)cc1	-0.44
Fc1ccc(C2CN3C(=N2)C=Cc2ccccc23)cc1 (stereo not drawn)	-0.46
N#Cc1cn(-c2ccccc2Cl)nc1N	-1.26
Clc1ccc(-c2nc(NCc3ccco3)c3ccccc3n2)cc1	-1.08
